Assay outcomes as filed in PubChem BioAssay.
This is a sample that favours compounds with a hit; in the whole collection about 2.9% have one here.
Integrin act MD = activators of alpha7 integrin expression for muscular dystrophy; alpha7betagal myoblasts, beta-gal FDG fluorescence, 48 h; Potency, µM (top dose mostly 38.3 µM), usual class: activators; hit rate 0.064% among 350,000; AID 624291; also: nearly all actives have a fitted effect of over 60% in size
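alpha7betagal+/- myoblasts (passage 13, 250/well) treated 48 h at 37C with compounds at 1:260 dilution of DMSO stock. Lysed, then beta-galactosidase activity read as FDG fluorescence (ex 480/em 540) after 30 min, with pre-read for autofluorescence.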
DRD3 antagonist = blocks the human D3 dopamine receptor | P35462 | D3R cells, DiscoveRx beta-arrestin luminescence, antagonist mode; stronger effect = lower value | max response, negative = inhibition, % | hit rate 2.5% among 360,000; in the data active = max response below about -50%; inconclusive = no clear call, values can overlap the other calls
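Cells plated overnight at 1500 cells/well, then exposed to library compounds with dopamine controls for 90 minutes at 37 degrees C. DiscoveRx reagent added for 30–60 minutes at room temperature; luminescence read, quantitative HTS format.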
mIDH1 inhibitor = inhibitors of human mutant IDH1 R132H | O75874 | IDH1-R132H enzyme, NADPH consumption, diaphorase/resazurin fluorescence | Potency, µM (doses to about 76.6 µM), actives largely listed as inhibitors | hit rate 0.093% among 390,000 | AID 602179; also: nearly all actives have a fitted effect of over 65% in size
Target sequence (O75874 whole entry R132H, stated change not applied): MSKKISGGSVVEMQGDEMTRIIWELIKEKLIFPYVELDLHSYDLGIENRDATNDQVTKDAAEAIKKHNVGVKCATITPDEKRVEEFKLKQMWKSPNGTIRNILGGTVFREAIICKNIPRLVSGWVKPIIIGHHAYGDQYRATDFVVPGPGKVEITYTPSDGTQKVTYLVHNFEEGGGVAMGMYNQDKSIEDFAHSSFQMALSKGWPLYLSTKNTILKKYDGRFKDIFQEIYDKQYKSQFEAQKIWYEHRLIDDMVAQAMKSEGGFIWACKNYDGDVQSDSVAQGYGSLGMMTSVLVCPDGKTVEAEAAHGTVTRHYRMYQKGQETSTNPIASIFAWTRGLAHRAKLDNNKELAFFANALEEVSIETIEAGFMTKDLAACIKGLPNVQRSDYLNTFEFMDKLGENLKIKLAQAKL
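IDH1-R132H (0.5 ug/mL dispensed) in pH 7.5 Tris buffer was preincubated 30 min with compound, then given a substrate mix of 0.016 mM NADPH and 2 mM alpha-KG for 80 min at room temperature; remaining NADPH was read by diaphorase/resazurin fluorescence.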
B2AR arrestin = beta2AR (human) beta-arrestin recruitment activity; beta-arrestin recruitment to beta2AR, cell-based reporter; Potency, µM (highest dose often 46.1 µM), actives largely listed as activators; hit rate 0.02% among 330,000; AID 492947; also: nearly all actives have a fitted effect of over 65% in size
D3 ag = activates the human D3 dopamine receptor; P35462; hit rate 0.58% among 410,000; max activation, %; D3R DiscoveRx beta-arrestin cells, luminescence, 90 min; in the data active = max activation above about 30%
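Agonist mode: compounds and dopamine controls were applied to plated cells for 90 min at 37 degrees C after an overnight attachment at 1500 cells/well. Luminescent read-out followed 30 - 60 minutes at room temperature with DiscoveRx detection reagent.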
Each line names hits and unclear results; the compound was inactive in the other large screens. Unless noted, calls follow the shape of the dose curve; as a rule, active = well fitted curve in the direction sought with a large enough effect; inconclusive = small, poorly fitted or top-dose-only effect, or another doubt; inactive = no such curve, though single readings can be large; an effect the other way counts as inactive or inconclusive.

O=C(NCc1cccs1)c1ccc(Cn2c(SCc3cccc(F)c3)nc3cccnc32)cc1	none (no result: Integrin act MD, DRD3 antagonist, B2AR arrestin)
CCN1CCN(C(=S)c2ccc(Cl)c(Cl)c2)CC1	DRD3 antagonist -51
O=c1[nH]c(CN2CCN(S(=O)(=O)/C=C/c3ccccc3)CC2)nc2ccccc12	none
C=CCc1cc(Cl)ccc1OCCNCCOC	DRD3 antagonist -56
O=C(CCc1nnc2n(Cc3ccccc3Cl)c(=O)c3ccccc3n12)Nc1ccccc1	none (no result: Integrin act MD, DRD3 antagonist, B2AR arrestin)
COc1ccc(OC)c(NS(=O)(=O)c2ccc(-c3cc(C)no3)s2)c1	none (no result: Integrin act MD, DRD3 antagonist, B2AR arrestin)
C=C(C)C(=O)OCC(O)COc1ccc(C(C)(C)c2ccc(OCC(O)COC(=O)C(=C)C)cc2)cc1 (configuration not stated)	D3 ag 71.1 (no result: Integrin act MD)
CC(=O)NC(=O)COC(=O)/C=C/c1c(C)nn(Cc2c(Cl)cccc2Cl)c1Cl	DRD3 antagonist -56
Cc1c(OCC(=O)N[C@@H](Cc2ccccc2)C(=O)O)ccc2c1oc(=O)c1ccccc12	D3 ag 31
Nc1ccc(-c2cc3ccccc3oc2=O)cc1	none
CCOc1ccc(NC(=O)N(Cc2c[nH]c3ccccc23)C2CCCCCC2)cc1	none (no result: Integrin act MD, DRD3 antagonist, B2AR arrestin)
Cc1ccc(C(C)C)c(OCCCCCN2CCOCC2)c1	DRD3 antagonist -52
Cc1ccccc1-c1nc(S(=O)(=O)c2ccccc2)c(NCCCN2CCOCC2)o1	DRD3 antagonist -65
C[C@H](NC(=O)c1nc[nH]c1C(=O)N[C@@H](Cc1ccccc1)C(=O)OC(C)(C)C)c1ccccc1	DRD3 antagonist -58
CCCOC(=O)CSc1nnc2ccc3ccccc3n12	none (no result: Integrin act MD, DRD3 antagonist, B2AR arrestin)
CCCOc1nc(SCCC)nc2c1cnn2-c1ccccc1	Integrin act MD 11µM
O=C(O)c1ccnc2c(O)cccc12	none (no result: Integrin act MD, DRD3 antagonist, mIDH1 inhibitor, D3 ag)
Cn1c(CCNC(=O)c2ccc(F)cc2)nc2ccccc21	DRD3 antagonist -66
COCCN1CCN(Cc2nc(C3(c4ccc(C)cc4)CCCC3)no2)CC1	DRD3 antagonist -53.9
O=C(Nc1ccc(Cc2ccncc2)cc1)c1cccs1	D3 ag 31
COc1ccc(-c2csc3nc(-c4ccccc4OC)oc(=O)c23)cc1	none
COc1ccccc1OCCCCn1c(-c2ccc(Cl)cc2)nc2ccccc2c1=O	none (no result: Integrin act MD, DRD3 antagonist, B2AR arrestin)
COc1ccc(/C=N/NC(=O)c2cc3c(ccc4ccccc43)o2)cc1OC	none
COc1cc(C2Nc3ccccc3NC3=C2C(=O)CC(C)(C)C3)cc(OC)c1OC(C)=O (configuration not stated)	none
CCOc1ccc2nc(N3C(=O)C(O)=C(C(=O)c4ccco4)C3c3ccco3)sc2c1 (configuration not stated)	none
CCCCNc1c(-c2ccc(-c3cccc(Cl)c3)cc2)nc2ccccn12	D3 ag 63
Cc1nn2c(=O)cc(COC(=O)c3ccc(NC(=O)c4cccc(Br)c4)cc3)nc2s1	none (no result: Integrin act MD, DRD3 antagonist, B2AR arrestin)
CCN(CC)CCCNC(=O)c1cc2c(-c3cccc(OC)c3)nn(C)c2s1	DRD3 antagonist -82
CCn1c(=O)[nH]c2ccccc2c1=O	DRD3 antagonist -56.3
CCOC(=O)c1c(/N=C/c2cc(C)ccc2O)sc2c1CCN(C)C2	DRD3 antagonist -54
CC(C)C1Cc2c(sc3c2c(=O)n(Cc2ccccc2)c2nncn32)CO1 (configuration not stated)	DRD3 antagonist -53
COc1ccccc1CNC(=O)N1CCN(S(=O)(=O)c2ccccc2)CC1	D3 ag 30.4
Nc1c([N+](=O)[O-])cc2c3c(cccc13)CC2	DRD3 antagonist -73.5 (no result: Integrin act MD, mIDH1 inhibitor, B2AR arrestin)
COC(=O)[C@]1(Cc2ccccc2)N[C@H](CN(C)C(=O)c2ccccc2)[C@@H]2C(=O)N(Cc3ccccc3)C(=O)[C@@H]21	none
Cc1ccc(OCC(O)CN2CCc3ccccc3C2)c(C)c1 (configuration not stated)	DRD3 antagonist -104.5
O=C(N/N=C/c1ccc(Cl)cc1Cl)c1ccncc1	none
COc1ccc(C(C#N)N2CCCCCC2)cc1OC (configuration not stated)	none
COc1ccccc1N=C1NC(=O)/C(=C/c2ccc(N(C)C)cc2)S1	Integrin act MD inconclusive, DRD3 antagonist -95
